Key:
Experiment in all cases: DAPPL (digital affinity profiling via proximity ligation, sequencing); 10 mM Tris-HCl pH 7.5, 50 mM NaCl, 1 mM DTT, 4% glycerol, room temperature, 30 min; GST-TFs on glutathione beads, 16-mer random dsDNA library, 0.1% formaldehyde crosslink after washing; high values mean tight binding
Details in all cases: protein: recombinant; tags: N-terminal GST; dsDNA, one strand shown
FLI1 = biological target: T1, FLI1 (Homo sapiens, UniProt Q01543 1-452)
T1 sequence: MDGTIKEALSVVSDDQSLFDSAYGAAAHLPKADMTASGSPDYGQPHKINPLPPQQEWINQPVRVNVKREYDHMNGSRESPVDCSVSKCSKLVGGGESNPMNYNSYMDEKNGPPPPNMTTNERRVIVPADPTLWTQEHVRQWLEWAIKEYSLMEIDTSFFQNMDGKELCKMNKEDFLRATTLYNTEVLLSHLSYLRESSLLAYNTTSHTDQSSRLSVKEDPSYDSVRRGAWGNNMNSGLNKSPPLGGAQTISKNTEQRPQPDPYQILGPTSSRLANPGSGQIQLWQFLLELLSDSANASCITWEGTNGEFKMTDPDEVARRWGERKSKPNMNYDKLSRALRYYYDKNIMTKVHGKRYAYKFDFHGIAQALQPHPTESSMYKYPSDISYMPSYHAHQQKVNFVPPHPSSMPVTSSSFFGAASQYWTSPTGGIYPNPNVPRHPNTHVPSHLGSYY
In short: (§1)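 After expression in yeast as GST fusions, human transcription factors were bound to glutathione beads, DNA-barcoded and mixed with a tag-only sample. The pools were incubated with 200 nmole of a 16-mer random double-stranded DNA library in Tris/NaCl/DTT/glycerol buffer (30 min, room temperature), washed and crosslinked with 0.1% formaldehyde. Proximity ligation with BsaI/T4 ligase ran for 1 h at 37 °C, before PCR amplification and sequencing on an Illumina NextSeq500. Binding signal is a hexamer's read frequency for a factor divided by its frequency for the tag-only sample.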

ELK1 = biological target: T2, ELK1 (Homo sapiens, UniProt P19419 1-428)
T2 sequence: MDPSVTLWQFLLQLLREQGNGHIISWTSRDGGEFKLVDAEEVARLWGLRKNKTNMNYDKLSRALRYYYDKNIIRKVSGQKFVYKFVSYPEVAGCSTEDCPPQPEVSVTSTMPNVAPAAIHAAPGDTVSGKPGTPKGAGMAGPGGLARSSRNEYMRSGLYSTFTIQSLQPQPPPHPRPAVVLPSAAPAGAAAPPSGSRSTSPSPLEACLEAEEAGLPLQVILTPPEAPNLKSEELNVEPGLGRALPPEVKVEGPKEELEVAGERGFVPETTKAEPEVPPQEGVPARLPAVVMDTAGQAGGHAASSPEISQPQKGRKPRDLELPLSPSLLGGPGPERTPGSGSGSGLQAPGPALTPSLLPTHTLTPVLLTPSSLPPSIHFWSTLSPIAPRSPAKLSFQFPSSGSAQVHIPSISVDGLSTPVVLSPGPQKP
In short: as §1

GABPA = biological target: T3, GABPA (Homo sapiens, UniProt Q06546 1-454)
T3 sequence: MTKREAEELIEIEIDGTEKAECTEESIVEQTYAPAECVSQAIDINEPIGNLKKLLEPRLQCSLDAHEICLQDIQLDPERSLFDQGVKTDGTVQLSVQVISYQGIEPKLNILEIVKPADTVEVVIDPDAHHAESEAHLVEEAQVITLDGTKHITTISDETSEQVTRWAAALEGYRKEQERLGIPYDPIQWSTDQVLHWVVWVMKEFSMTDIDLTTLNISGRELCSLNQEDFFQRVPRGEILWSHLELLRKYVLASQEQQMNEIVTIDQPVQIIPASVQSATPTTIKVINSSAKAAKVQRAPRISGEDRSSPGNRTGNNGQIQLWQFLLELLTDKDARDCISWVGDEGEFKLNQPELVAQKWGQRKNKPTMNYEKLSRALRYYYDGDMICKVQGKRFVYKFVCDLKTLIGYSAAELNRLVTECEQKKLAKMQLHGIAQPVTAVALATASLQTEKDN
In short: as §1

ERG = biological target: T4, ERG (Homo sapiens, UniProt P11308 1-479)
T4 sequence: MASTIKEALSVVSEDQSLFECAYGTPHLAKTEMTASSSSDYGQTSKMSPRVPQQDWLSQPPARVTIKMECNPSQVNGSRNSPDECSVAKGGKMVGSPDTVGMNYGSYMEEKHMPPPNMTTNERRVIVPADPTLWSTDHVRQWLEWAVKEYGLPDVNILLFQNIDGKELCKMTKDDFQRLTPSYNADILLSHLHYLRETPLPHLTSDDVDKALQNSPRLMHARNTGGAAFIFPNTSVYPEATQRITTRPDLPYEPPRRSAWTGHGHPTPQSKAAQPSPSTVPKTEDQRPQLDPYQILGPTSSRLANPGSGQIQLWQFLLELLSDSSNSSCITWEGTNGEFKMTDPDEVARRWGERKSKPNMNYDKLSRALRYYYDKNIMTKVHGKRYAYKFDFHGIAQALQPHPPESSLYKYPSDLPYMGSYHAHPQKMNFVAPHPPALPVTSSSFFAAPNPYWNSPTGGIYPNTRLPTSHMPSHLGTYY
In short: as §1

ELF1 = ELF1 (Homo sapiens, UniProt P32519 1-619)
In short: as §1

EHF = biological target: T5, EHF (Homo sapiens, UniProt Q9NZC4 1-300)
T5 sequence: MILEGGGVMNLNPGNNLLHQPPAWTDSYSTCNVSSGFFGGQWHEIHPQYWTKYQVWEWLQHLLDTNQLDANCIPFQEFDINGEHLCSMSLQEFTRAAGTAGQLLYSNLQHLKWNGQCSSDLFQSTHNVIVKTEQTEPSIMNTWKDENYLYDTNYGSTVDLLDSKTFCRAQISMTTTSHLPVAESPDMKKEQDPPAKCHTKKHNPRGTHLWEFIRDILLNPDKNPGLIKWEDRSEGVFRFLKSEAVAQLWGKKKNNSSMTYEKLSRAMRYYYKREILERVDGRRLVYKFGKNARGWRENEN
In short: as §1

SPI1 = SPI1 (Homo sapiens, UniProt P17947 1-270)
In short: as §1

SPIB = SPIB (Homo sapiens, UniProt Q01892 1-262)
In short: as §1

ELK3 = biological target: T6, ELK3 (Homo sapiens, UniProt P41970 1-407)
T6 sequence: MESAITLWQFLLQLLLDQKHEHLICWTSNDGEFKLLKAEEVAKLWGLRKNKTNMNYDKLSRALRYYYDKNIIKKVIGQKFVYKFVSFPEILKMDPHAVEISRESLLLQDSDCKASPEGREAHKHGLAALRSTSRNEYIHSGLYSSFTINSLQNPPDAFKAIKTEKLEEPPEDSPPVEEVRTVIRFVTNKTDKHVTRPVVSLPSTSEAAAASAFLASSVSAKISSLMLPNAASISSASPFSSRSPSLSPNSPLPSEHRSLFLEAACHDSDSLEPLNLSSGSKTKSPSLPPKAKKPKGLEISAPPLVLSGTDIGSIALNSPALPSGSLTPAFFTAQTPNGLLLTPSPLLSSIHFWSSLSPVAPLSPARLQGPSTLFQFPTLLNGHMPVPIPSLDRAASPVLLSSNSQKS
In short: as §1

Sequence of ELF1 (P32519 whole entry): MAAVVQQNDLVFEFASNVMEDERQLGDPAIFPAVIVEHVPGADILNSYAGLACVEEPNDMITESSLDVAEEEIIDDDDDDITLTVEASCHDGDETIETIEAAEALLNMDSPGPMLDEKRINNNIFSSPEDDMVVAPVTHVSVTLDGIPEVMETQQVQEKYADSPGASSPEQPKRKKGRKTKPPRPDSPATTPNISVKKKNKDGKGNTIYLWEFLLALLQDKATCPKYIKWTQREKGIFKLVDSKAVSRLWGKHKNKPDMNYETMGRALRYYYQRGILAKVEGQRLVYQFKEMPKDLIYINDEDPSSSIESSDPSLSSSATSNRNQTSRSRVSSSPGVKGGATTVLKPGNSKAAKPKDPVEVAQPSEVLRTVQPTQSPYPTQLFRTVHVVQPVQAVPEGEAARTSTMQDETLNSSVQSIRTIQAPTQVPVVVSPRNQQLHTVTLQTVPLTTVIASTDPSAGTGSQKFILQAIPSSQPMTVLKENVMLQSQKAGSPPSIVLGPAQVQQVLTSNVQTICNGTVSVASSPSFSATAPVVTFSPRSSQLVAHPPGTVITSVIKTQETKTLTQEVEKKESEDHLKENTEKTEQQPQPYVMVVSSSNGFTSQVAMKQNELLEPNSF
Sequence of SPIB (Q01892 whole entry): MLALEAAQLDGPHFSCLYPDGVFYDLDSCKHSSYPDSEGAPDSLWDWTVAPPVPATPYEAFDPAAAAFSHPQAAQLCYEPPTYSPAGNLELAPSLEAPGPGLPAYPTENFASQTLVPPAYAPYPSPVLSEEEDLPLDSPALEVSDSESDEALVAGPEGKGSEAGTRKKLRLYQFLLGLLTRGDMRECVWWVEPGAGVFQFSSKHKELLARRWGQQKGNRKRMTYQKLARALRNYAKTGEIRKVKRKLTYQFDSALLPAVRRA

Row | Sequence | binding signal (FLI1) | binding signal (ELK1) | binding signal (GABPA) | binding signal (ERG) | binding signal (ELF1) | binding signal (EHF) | binding signal (SPI1) | binding signal (SPIB) | binding signal (ELK3)
1 | AAAATC | 1.16 fold enrichment (6-mer frequency, TF over GST control) | 1.11 fold enrichment (6-mer frequency, TF over GST control) | 1.22 fold enrichment (6-mer frequency, TF over GST control) | 1.18 fold enrichment (6-mer frequency, TF over GST control) | 1.15 fold enrichment (6-mer frequency, TF over GST control) | 1.2 fold enrichment (6-mer frequency, TF over GST control) | 1.14 fold enrichment (6-mer frequency, TF over GST control) | 1.17 fold enrichment (6-mer frequency, TF over GST control) | 1.1 fold enrichment (6-mer frequency, TF over GST control)
2 | ATATTA | 1.08 fold enrichment (6-mer frequency, TF over GST control) | 1.11 fold enrichment (6-mer frequency, TF over GST control) | 1.12 fold enrichment (6-mer frequency, TF over GST control) | 1.09 fold enrichment (6-mer frequency, TF over GST control) | 1.16 fold enrichment (6-mer frequency, TF over GST control) | 1.08 fold enrichment (6-mer frequency, TF over GST control) | 1.03 fold enrichment (6-mer frequency, TF over GST control) | 1.16 fold enrichment (6-mer frequency, TF over GST control) | 1.13 fold enrichment (6-mer frequency, TF over GST control)
3 | TCCTAT | 1.62 fold enrichment (6-mer frequency, TF over GST control) | 1.56 fold enrichment (6-mer frequency, TF over GST control) | 1.58 fold enrichment (6-mer frequency, TF over GST control) | 1.45 fold enrichment (6-mer frequency, TF over GST control) | 1.46 fold enrichment (6-mer frequency, TF over GST control) | 1.5 fold enrichment (6-mer frequency, TF over GST control) | 1.44 fold enrichment (6-mer frequency, TF over GST control) | 1.6 fold enrichment (6-mer frequency, TF over GST control) | 1.47 fold enrichment (6-mer frequency, TF over GST control)
4 | ACGCCT | 1.16 fold enrichment (6-mer frequency, TF over GST control) | 1.24 fold enrichment (6-mer frequency, TF over GST control) | 1.21 fold enrichment (6-mer frequency, TF over GST control) | 1.2 fold enrichment (6-mer frequency, TF over GST control) | 1.29 fold enrichment (6-mer frequency, TF over GST control) | 1.12 fold enrichment (6-mer frequency, TF over GST control) | 1.14 fold enrichment (6-mer frequency, TF over GST control) | 1.2 fold enrichment (6-mer frequency, TF over GST control) | 1.21 fold enrichment (6-mer frequency, TF over GST control)
5 | ATTGTT | 1.49 fold enrichment (6-mer frequency, TF over GST control) | 1.42 fold enrichment (6-mer frequency, TF over GST control) | 1.55 fold enrichment (6-mer frequency, TF over GST control) | 1.48 fold enrichment (6-mer frequency, TF over GST control) | 1.38 fold enrichment (6-mer frequency, TF over GST control) | 1.53 fold enrichment (6-mer frequency, TF over GST control) | 1.45 fold enrichment (6-mer frequency, TF over GST control) | 1.57 fold enrichment (6-mer frequency, TF over GST control) | 1.55 fold enrichment (6-mer frequency, TF over GST control)
6 | CTCTAG | 1.25 fold enrichment (6-mer frequency, TF over GST control) | 1.26 fold enrichment (6-mer frequency, TF over GST control) | 1.32 fold enrichment (6-mer frequency, TF over GST control) | 1.25 fold enrichment (6-mer frequency, TF over GST control) | 1.38 fold enrichment (6-mer frequency, TF over GST control) | 1.36 fold enrichment (6-mer frequency, TF over GST control) | 1.09 fold enrichment (6-mer frequency, TF over GST control) | 1.22 fold enrichment (6-mer frequency, TF over GST control) | 1.26 fold enrichment (6-mer frequency, TF over GST control)
7 | CTATAC | 1.28 fold enrichment (6-mer frequency, TF over GST control) | 1.22 fold enrichment (6-mer frequency, TF over GST control) | 1.35 fold enrichment (6-mer frequency, TF over GST control) | 1.24 fold enrichment (6-mer frequency, TF over GST control) | 1.31 fold enrichment (6-mer frequency, TF over GST control) | 1.21 fold enrichment (6-mer frequency, TF over GST control) | 1.21 fold enrichment (6-mer frequency, TF over GST control) | 1.16 fold enrichment (6-mer frequency, TF over GST control) | 1.21 fold enrichment (6-mer frequency, TF over GST control)
8 | TATTGT | 1.27 fold enrichment (6-mer frequency, TF over GST control) | 1.32 fold enrichment (6-mer frequency, TF over GST control) | 1.29 fold enrichment (6-mer frequency, TF over GST control) | 1.3 fold enrichment (6-mer frequency, TF over GST control) | 1.28 fold enrichment (6-mer frequency, TF over GST control) | 1.23 fold enrichment (6-mer frequency, TF over GST control) | 1.19 fold enrichment (6-mer frequency, TF over GST control) | 1.28 fold enrichment (6-mer frequency, TF over GST control) | 1.53 fold enrichment (6-mer frequency, TF over GST control)

— paper PMC7862700, “An all-to-all approach to the identification of sequence-specific readers for epigenetic DNA modifications on cytosine”
